Test results: PubChem BioAssay (NCATS)
Inconclusive results are not listed. Entries that show only a call come without a potency. Active and inactive are the calls of the source. Unless noted, calls come from the whole dose curve; as a rule, active = well fitted curve in the direction sought with a large enough effect; inconclusive = small, poorly fitted or top-dose-only effect, or another doubt; inactive = no such curve, though single readings can be large; an effect the other way counts as inactive or inconclusive.

What was measured:
[1] = NS1 protein of Zika virus - qHTS assay to identify small molecule inhibitors in human HEK 293 cells (AID 1347053); settings: HEK293 ZIKV MR766 infection, NS1 TR-FRET, 24 h; series mostly up to 46.1 µM; note: nearly all actives have a fitted effect of over 55% in size; note: potency is the fitted concentration of half-maximal effect
Method in brief: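 HEK 293; 20 h pre-culture, 37 C/5% CO2; cpd 1 h pre-infection; ZIKV MR766, MOI = 0.5, 24 h, 37 C; TR-FRET NS1 readout (two anti-NS1 Abs); norm. to no-virus vs infected.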

[2] = qHTS of pediatric cancer cell lines to identify multiple opportunities for drug repurposing: Primary screen for TC32 cells (AID 1347089); settings: TC32 Ewing sarcoma viability, CellTiter-Glo luminescence, 48 h; series mostly up to 45.8 µM; note: nearly all actives have a fitted effect of over 60% in size; note: potency is the fitted concentration of half-maximal effect
Method in brief: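 Luminescent ATP read-out (CellTiter-Glo) of metabolically active TC32 cells after 48 h exposure. Concentration-response curves came from 11-point (MIPE, 0.78 nM–46 µM) or 8-point (NPC, 0.59 nM–46 µM) primary titrations; follow-up used 11 points.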

[3] = qHTS of pediatric cancer cell lines to identify multiple opportunities for drug repurposing: Primary screen for DAOY cells (AID 1347090); settings: DAOY medulloblastoma viability, CellTiter-Glo luminescence, 48 h; series mostly up to 46 µM; note: nearly all actives have a fitted effect of over 55% in size; note: potency is the fitted concentration of half-maximal effect
Method in brief: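 Cell viability, CellTiter-Glo luminescence; 500-1,000 cells/well, 8- or 11-point titration, 48 h compound exposure at 37 degrees C, 5% CO2. Controls: DMSO neutral, bortezomib 2.3 µM final as positive.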

[4] = target: T1, Tyrosine-protein phosphatase non-receptor type substrate 1 (Homo sapiens) + Leukocyte surface antigen CD47 (Homo sapiens) (UniProt P78324+Q08722); assay: CD47-SIRPalpha protein protein interaction - LANCE assay qHTS validation (AID 1347057; active = well fitted curve in the direction sought with a large enough effect in the signal ratio, with a control signal flat, not every such curve was filed as active; the % refers to the signal ratio); settings: Recombinant CD47-His / biotin-SIRPalpha, TR-FRET ratio; series mostly up to 38.3 µM
T1 sequence (P78324 whole entry, looked up): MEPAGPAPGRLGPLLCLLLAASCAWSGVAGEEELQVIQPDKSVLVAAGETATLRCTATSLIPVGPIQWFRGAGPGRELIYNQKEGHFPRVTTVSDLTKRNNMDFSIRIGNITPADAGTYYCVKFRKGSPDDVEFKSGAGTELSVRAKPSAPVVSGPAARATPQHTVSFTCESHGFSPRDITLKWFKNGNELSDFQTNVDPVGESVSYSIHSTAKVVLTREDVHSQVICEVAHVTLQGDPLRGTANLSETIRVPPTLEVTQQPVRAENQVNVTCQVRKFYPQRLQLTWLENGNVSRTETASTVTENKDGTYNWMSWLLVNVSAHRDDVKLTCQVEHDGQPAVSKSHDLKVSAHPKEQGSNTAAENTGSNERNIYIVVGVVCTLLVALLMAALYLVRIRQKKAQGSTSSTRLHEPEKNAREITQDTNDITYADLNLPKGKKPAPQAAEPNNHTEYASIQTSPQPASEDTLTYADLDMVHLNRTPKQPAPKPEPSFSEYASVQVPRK
T1 sequence (Q08722 whole entry, looked up): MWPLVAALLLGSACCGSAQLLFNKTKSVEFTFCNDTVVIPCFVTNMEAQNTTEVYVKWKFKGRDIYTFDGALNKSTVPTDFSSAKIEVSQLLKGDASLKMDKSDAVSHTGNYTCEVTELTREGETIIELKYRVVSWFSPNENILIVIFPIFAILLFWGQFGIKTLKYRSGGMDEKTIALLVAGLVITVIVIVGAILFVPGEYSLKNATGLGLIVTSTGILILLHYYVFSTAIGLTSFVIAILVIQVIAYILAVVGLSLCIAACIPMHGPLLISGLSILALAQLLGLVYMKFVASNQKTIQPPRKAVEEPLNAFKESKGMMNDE
Method in brief: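 First, His-tagged CD47 and Eu-labelled anti-His antibody met the compound for 30 min; next, site-specifically biotinylated SIRPalpha was added for 30 min; finally streptavidin-APC was added before reading the TR-FRET ratio.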

[5] = target: T1, Tyrosine-protein phosphatase non-receptor type substrate 1 (Homo sapiens) + Leukocyte surface antigen CD47 (Homo sapiens); assay: CD47-SIRPalpha protein protein interaction - Alpha assay qHTS validation (AID 1347059); settings: AlphaScreen CD47-His/biotin-SIRPalpha binding, LOPAC; series mostly up to 38.3 µM;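 note: bead proximity luminescence from CD47 binding SIRPalpha after compound preincubation with SIRPalpha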
Method in brief: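 Binding is measured by AlphaScreen proximity: Ni-NTA acceptor beads capture His-CD47, streptavidin donor beads capture biotin-SIRPalpha. Each of three additions (SIRPalpha with compound, CD47, beads) incubates 30 min at room temperature protected from light.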

[6] = target: Parathyroid hormone/parathyroid hormone-related peptide receptor (Homo sapiens) (UniProt Q03431); assay: qHTS for PTHR1 Agonists: Optimization Screen against the NCGC LOPAC library (AID 1347079); settings: HEK293 GP2 PTHR1 GloSensor cAMP luminescence, 1 h; series mostly up to 57.1 µM;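 note: GloSensor cAMP luminescence in HEK-293 GP2 cells expressing human PTHR1 with IBMX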
Parathyroid hormone/parathyroid hormone-related peptide receptor (Homo sapiens), sequence (Q03431 whole entry, looked up): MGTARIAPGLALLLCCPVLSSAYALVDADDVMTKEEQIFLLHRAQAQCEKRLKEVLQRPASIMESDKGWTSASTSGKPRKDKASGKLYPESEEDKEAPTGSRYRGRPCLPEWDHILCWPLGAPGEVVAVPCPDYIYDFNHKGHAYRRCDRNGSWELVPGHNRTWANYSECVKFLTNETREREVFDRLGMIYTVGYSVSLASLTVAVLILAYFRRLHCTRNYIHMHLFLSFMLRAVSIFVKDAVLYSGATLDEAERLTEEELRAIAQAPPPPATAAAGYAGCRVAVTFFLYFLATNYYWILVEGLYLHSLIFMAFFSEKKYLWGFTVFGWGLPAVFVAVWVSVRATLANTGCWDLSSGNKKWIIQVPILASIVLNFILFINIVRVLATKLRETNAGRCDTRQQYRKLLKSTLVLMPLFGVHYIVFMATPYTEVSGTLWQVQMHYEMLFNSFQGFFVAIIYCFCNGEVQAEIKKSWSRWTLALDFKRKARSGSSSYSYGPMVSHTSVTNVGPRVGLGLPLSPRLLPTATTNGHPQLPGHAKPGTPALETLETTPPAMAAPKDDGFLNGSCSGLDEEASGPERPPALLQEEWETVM
Method in brief: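 Compounds were tested across a qHTS titration. PTHR1-expressing GP2 cells report cAMP rises via GloSensor luminescence after 1 hr compound exposure at 37C with IBMX present.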

[7] = target: T1, Tyrosine-protein phosphatase non-receptor type substrate 1 (Homo sapiens) + Leukocyte surface antigen CD47 (Homo sapiens); assay: CD47-SIRPalpha protein protein interaction - HTRF assay qHTS validation (AID 1347058; active = well fitted curve in the direction sought with a large enough effect in the signal ratio, not every such curve was filed as active; the % refers to the signal ratio;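 note: recombinant soluble extracellular CD47 with His tag and biotinylated SIRPalpha domains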); settings: TR-FRET HTRF CD47-His / biotin-SIRPalpha binding, ratio 665/615; series mostly up to 38.3 µM
Method in brief: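 TR-FRET read (Ch1/Ch2 ratio) of soluble extracellular CD47 and Avi-biotinylated SIRPalpha domains in PBS pH 7.4 with 0.05% IGEPAL; 7-point compound titration. Sequential 30 min room-temperature steps; non-biotinylated SIRPalpha as control inhibitor.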

CCCCCCCCCCCCCCCCCC(=O)O
Potency [1]: inactive | Potency [2]: inactive | Potency [3]: inactive

NS(=O)(=O)c1ccc(-n2nc(C(F)(F)F)cc2-c2ccc(Cl)cc2)cc1
Potency [1]: inactive | Potency [4]: inactive | Potency [5]: inactive

CCCCCCCCCCCC(=O)[O][Sn]([CH2]CCC)([CH2]CCC)[O]C(=O)CCCCCCCCCCC
Potency [1]: inactive | Potency [2]: inactive | Potency [3]: inactive

N[C@H](CCCP(=O)(O)O)C(=O)O
Potency [1]: inactive | Potency [4]: inactive | Potency [5]: inactive

COc1ccc(NC(=O)/C=C/c2ccc(Cl)cc2)cc1
Potency [1]: inactive | Potency [4]: inactive | Potency [5]: inactive | Potency [6]: inactive

C[N+]1(C)C2CC(OC(=O)[C@H](CO)c3ccccc3)CC1C1OC12 (some centres undefined)
Potency [1]: inactive | Potency [4]: inactive | outcome [7]: inactive | Potency [5]: inactive | Potency [6]: inactive

COC(=O)C1=C(C)NC(C)=C(C(=O)OCC(C)C)C1c1ccccc1[N+](=O)[O-] (centres undefined)
Potency [1]: inactive | Potency [2]: inactive | Potency [3]: inactive

O=c1cc(-c2ccccc2)oc2c(O)c(O)ccc12
Potency [1]: inactive | Potency [5]: inactive

CCOc1ccc2nc(S(N)(=O)=O)sc2c1
Potency [1]: inactive | Potency [2]: inactive | Potency [3]: inactive

CCCCN(CC)c1nc(C)nc2c1c(C)cn2-c1c(C)cc(C)cc1C
Potency [1]: inactive | Potency [4]: inactive | Potency [5]: inactive

CC(C(=O)O)c1ccc(C(=O)c2cccs2)cc1 (centres undefined)
Potency [1]: inactive | Potency [2]: inactive | Potency [3]: inactive

O=C(CS)Nc1ccccc1
Potency [1]: inactive | Potency [2]: inactive

CN1CCN(c2cc3c(nn2)Oc2ccccc2N3C)CC1
Potency [1]: inactive | Potency [2]: inactive | Potency [3]: inactive

COc1cc(OC)cc(-c2cc3cnc(N)nc3nc2NC(=O)NC(C)(C)C)c1
Potency [1]: inactive | Potency [4]: inactive | outcome [7]: inactive | Potency [5]: inactive

CC(C(=O)O)c1ccc2c(c1)[nH]c1ccc(Cl)cc12 (centres undefined)
Potency [1]: inactive | Potency [2]: inactive | Potency [3]: inactive

Nc1nc2c(ncn2[C@@H]2O[C@H](CO)[C@@H](O)[C@@H]2O)c(=O)[nH]1
Potency [1]: inactive | Potency [4]: inactive | outcome [7]: inactive | Potency [5]: inactive

CC12C(=O)OC(=O)C1(C)C1CCC2O1 (centres undefined)
Potency [1]: 3980 nM (active) | Potency [4]: inactive | outcome [7]: inactive | Potency [5]: inactive | Potency [6]: inactive

Cc1cn([C@H]2CC(N=[N+]=[N-])[C@@H](CO)O2)c(=O)[nH]c1=O (some centres undefined)
Potency [1]: inactive | Potency [4]: inactive | Potency [5]: inactive

COc1ccc(/C=C/c2nc(NCCCN(C)C)c3ccccc3n2)cc1
Potency [1]: inactive | Potency [5]: inactive

C#CC1(O)CC[C@H]2[C@@H]3CCC4=CCCC[C@@H]4[C@H]3CC[C@@]21C (some centres undefined)
Potency [1]: inactive | Potency [2]: inactive

O=C(c1ccc(Cl)cc1)N1CCN(c2ccc([N+](=O)[O-])c3ncccc23)CC1
Potency [1]: inactive | Potency [4]: inactive | Potency [5]: inactive | Potency [6]: inactive

COC(=O)Nc1nc2ccc(C(=O)C3CC3)cc2[nH]1
Potency [1]: inactive | Potency [2]: 1330 nM (active) | Potency [3]: 1060 nM (active)

CN(C)c1ccc(N=NS(=O)(=O)O)cc1
Potency [1]: inactive | Potency [2]: inactive

COc1ccccc1CN[C@@H]1CCCN[C@@H]1c1ccccc1
Potency [1]: inactive | Potency [4]: inactive | outcome [7]: inactive | Potency [5]: inactive

CN(C)CCC(c1ccc(Cl)cc1)c1ccccn1 (centres undefined)
Potency [1]: inactive | Potency [6]: inactive

O=C(OCc1ccccc1)c1ccccc1
Potency [1]: inactive | Potency [2]: inactive | Potency [3]: inactive

COc1cc(OC)c(/C=C2/C(=O)Nc3ccccc32)c(OC)c1
Potency [1]: inactive | Potency [6]: inactive

O=C(NOCC1CC1)c1cc(Br)c(F)c(F)c1Nc1ccc(I)cc1Cl
Potency [1]: inactive | Potency [4]: inactive | Potency [5]: inactive

Oc1cc(O)cc(/C=C/c2ccc(O)c(O)c2)c1
Potency [1]: inactive | Potency [4]: inactive | Potency [6]: inactive

CCOC(=O)C1=C(C)NC(C)=C(C(=O)OCC)C1c1c(F)c(F)c(F)c(F)c1F
Potency [1]: inactive | Potency [4]: inactive | outcome [7]: inactive | Potency [5]: inactive | Potency [6]: inactive

CS(=O)(=O)c1ccc(-n2nc(C(F)(F)F)cc2-c2ccc(F)cc2)cc1
Potency [1]: inactive | Potency [4]: inactive | outcome [7]: inactive | Potency [5]: inactive

CNCC[C@H](Oc1ccc(C(F)(F)F)cc1)c1ccccc1
Potency [1]: inactive | Potency [6]: inactive

O=C(Nc1ccncc1)c1cc([N+](=O)[O-])ccc1Cl
Potency [1]: inactive | Potency [4]: inactive | Potency [5]: inactive

CC[C@H]1OC(=O)[C@H](C)C(O[C@H]2C[C@@](C)(OC)[C@@H](O)[C@H](C)O2)[C@H](C)[C@@H](OC2O[C@H](C)C[C@H](N(C)C)[C@H]2O)[C@](C)(O)C[C@@H](C)CN(C)[C@H](C)[C@@H](O)[C@]1(C)O (some centres undefined)
Potency [1]: inactive | Potency [4]: inactive | outcome [7]: inactive | Potency [5]: inactive

CCNc1nc2c(ncn2[C@H]2C[C@H](O)[C@@H](CO)O2)c(=O)[nH]1
Potency [1]: inactive | Potency [4]: inactive | outcome [7]: inactive | Potency [5]: inactive

C/C(=N\O)c1ccc(OCC(=O)N2CCCCC2)cc1
Potency [1]: inactive | Potency [2]: inactive | Potency [3]: inactive
